# Measurements reported in PubChem BioAssay (EPA / NIEHS).
# Calls of active or inactive are those of the source. Rule for the calls: active = hit-call score of the fitted dose curve at least 0.9, where 1 is the maximum; inactive = score below 0.9.
# Legend:
# [1] = ATG_CRE_CIS: Attagene CIS-FACTORIAL HepG2 Assay for human cAMP Responsive Element (CRE) binding protein 3 (AID 2282926); conditions: HepG2 CRE cis-reporter, Attagene multiplexed mRNA; actives raise or lower the signal
# In short: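 We dosed HepG2 cells bearing multiple cis-promoter reporter units for 24 h and measured reporter mRNA by RT-PCR with capillary electrophoresis detection. Bidirectional concentration-response fitting used DMSO as negative control.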
# [2] = molecular target: CCAAT/enhancer-binding protein beta (Homo sapiens) (UniProt P17676); assay: ATG_C_EBP_CIS: Attagene CIS-FACTORIAL HepG2 Assay for human CCAAT/Enhancer Binding Protein (C/EBP) beta (AID 2282927); conditions: HepG2 Attagene cis-factorial transcription factor reporter; actives raise or lower the signal
# Sequence of CCAAT/enhancer-binding protein beta (Homo sapiens) (P17676 whole entry, looked up, the tested form may be a part): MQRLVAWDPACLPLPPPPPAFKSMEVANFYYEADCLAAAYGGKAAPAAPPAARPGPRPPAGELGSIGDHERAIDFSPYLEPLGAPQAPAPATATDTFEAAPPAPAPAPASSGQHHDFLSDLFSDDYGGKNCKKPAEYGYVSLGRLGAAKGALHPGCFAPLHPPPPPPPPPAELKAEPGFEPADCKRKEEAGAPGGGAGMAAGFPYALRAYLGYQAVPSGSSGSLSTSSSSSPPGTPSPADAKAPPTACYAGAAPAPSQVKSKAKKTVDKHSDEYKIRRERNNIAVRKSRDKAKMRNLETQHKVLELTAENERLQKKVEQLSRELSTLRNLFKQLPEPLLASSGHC
# In short: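 Chemical-treated HepG2 cells (24 h) bearing cis-regulated reporter constructs were processed for total RNA, then reverse transcription, PCR amplification, fluorescent primer extension and fragment analysis; gain- and loss-of-signal were fitted against DMSO.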
# [3] = ATG_CMV_CIS: Attagene CIS-FACTORIAL HepG2 Assay for human CMV (Internal Marker) (AID 2282928); conditions: HepG2 CMV promoter reporter, transcription factor profiling; actives raise or lower the signal;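 note: endpoint acts as a background internal control marker rather than a target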
# In short: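 After transient transfection of HepG2 with reporter transcription units driven by cis-regulatory promoters, cells receive test chemical for 24 h. Labeled reporter amplicons, digested with HpaI, are sized and quantified by capillary electrophoresis against DMSO.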
# [4] = ATG_DR4_LXR_CIS: Attagene CIS-FACTORIAL HepG2 Assay for human Liver X Receptor (LXR), DR4 submotif (AID 2282929); conditions: HepG2 Attagene DR4 cis-reporter, mRNA transcription; actives raise or lower the signal
# In short: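 HepG2 cells transiently transfected with cis-promoter-driven multiplexed reporter units (DR4 element) were dosed for 24 h. Reporter mRNA was quantified by RT-PCR, fluorescent primer extension, HpaI digestion and capillary electrophoresis; bidirectional fitting versus DMSO baseline.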
# [5] = molecular target: Aryl hydrocarbon receptor (Homo sapiens) (UniProt P35869); assay: ATG_Ahr_CIS: Attagene CIS-FACTORIAL HepG2 Assay for human Aryl Hydrocarbon Receptor (Ahr) (AID 2282930); conditions: HepG2 AhR cis-factorial reporter transcription; actives raise or lower the signal
# Sequence of Aryl hydrocarbon receptor (Homo sapiens) (P35869 whole entry, looked up): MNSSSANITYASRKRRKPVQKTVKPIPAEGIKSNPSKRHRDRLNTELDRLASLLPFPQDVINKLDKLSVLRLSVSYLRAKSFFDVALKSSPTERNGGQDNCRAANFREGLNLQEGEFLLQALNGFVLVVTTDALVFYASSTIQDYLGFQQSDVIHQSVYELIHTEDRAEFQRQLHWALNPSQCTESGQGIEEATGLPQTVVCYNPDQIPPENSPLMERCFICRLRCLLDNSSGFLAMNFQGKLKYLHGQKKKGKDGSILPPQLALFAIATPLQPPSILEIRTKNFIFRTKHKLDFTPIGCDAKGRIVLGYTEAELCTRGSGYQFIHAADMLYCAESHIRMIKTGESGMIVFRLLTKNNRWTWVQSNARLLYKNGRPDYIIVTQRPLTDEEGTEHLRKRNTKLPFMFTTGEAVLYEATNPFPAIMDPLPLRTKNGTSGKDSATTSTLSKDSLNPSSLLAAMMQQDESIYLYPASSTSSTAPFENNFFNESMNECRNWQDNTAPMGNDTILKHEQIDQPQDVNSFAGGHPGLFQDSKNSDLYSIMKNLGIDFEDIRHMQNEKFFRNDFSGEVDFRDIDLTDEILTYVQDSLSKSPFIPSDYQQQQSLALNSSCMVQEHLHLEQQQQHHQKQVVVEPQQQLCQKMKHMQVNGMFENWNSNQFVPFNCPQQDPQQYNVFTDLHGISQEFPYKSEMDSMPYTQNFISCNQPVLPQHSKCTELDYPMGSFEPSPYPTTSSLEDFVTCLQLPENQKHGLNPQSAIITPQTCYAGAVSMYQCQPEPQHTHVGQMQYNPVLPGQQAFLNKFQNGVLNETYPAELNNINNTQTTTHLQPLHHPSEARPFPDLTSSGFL
# In short: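 Following 24 h of chemical dosing, transfected HepG2 liver cells with cis-driven reporter units were lysed for RNA; reporter mRNA was quantified via RT-PCR and capillary electrophoresis, and responses fitted bidirectionally from DMSO.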
# [6] = ATG_AP_2_CIS: Attagene CIS-FACTORIAL HepG2 Assay for human Activator Protein 2 (AP-2) (AID 2282932); conditions: HepG2 AP-2 cis-reporter, Attagene transcription factor profiling; actives raise or lower the signal
# In short: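 HepG2 cells were transiently transfected with multiple cis-promoter reporter transcription units and dosed for 24 h. Reporter mRNA was measured by RT-PCR with capillary electrophoresis fluorescence; bidirectional fits relative to DMSO baseline.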
# [7] = ATG_BRE_CIS: Attagene CIS-FACTORIAL HepG2 Assay for human Bone Morphogenetic Protein (BMP) Response Element (BRE) (AID 2282933); conditions: HepG2 BMP response element reporter, Attagene transcription factor profiling; actives raise or lower the signal
# In short: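 Endogenous transcription factor activity at a BMP response element was monitored in transfected HepG2 cells 24 h after dosing. Fluorescent RT-PCR products were resolved by capillary electrophoresis, and activity was fitted in both directions versus DMSO.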
# [8] = molecular target: Retinoic acid receptor alpha (Homo sapiens) (UniProt P10276); assay: ATG_DR5_RAR_CIS: Attagene CIS-FACTORIAL HepG2 Assay for human Retinoic Acid Receptor Alpha (RARE), DR5 submotif (AID 2282934); conditions: HepG2 Attagene cis-factorial RARE DR5 reporter, mRNA; actives raise or lower the signal
# Sequence of Retinoic acid receptor alpha (Homo sapiens) (P10276 whole entry, looked up): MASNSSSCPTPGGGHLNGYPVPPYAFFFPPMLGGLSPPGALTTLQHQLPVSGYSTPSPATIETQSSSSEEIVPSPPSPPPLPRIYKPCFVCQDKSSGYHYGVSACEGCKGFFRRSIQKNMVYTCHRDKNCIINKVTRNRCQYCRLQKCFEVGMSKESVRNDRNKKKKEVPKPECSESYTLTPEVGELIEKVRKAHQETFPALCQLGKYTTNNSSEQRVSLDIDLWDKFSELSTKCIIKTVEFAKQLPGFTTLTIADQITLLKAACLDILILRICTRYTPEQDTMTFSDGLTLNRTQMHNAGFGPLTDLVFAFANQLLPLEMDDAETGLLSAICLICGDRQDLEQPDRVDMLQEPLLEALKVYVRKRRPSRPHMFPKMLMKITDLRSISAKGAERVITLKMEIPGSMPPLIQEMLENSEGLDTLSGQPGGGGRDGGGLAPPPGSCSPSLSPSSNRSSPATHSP
# In short: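 Transfected HepG2 reporter cells are exposed to chemicals for 24 h. Then RNA is extracted and the DR5 element reporter transcript is measured by RT-PCR and capillary electrophoresis, with bidirectional curve fitting relative to DMSO.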
# [9] = molecular target: Transcription factor E2F1 (Homo sapiens) (UniProt Q01094); assay: ATG_E2F_CIS: Attagene CIS-FACTORIAL HepG2 Assay for human E2F Transcription Factor 1 (AID 2282935); conditions: HepG2 Attagene cis-reporter, E2F reporter RNA transcripts; actives raise or lower the signal
# Sequence of Transcription factor E2F1 (Homo sapiens) (Q01094 whole entry, looked up): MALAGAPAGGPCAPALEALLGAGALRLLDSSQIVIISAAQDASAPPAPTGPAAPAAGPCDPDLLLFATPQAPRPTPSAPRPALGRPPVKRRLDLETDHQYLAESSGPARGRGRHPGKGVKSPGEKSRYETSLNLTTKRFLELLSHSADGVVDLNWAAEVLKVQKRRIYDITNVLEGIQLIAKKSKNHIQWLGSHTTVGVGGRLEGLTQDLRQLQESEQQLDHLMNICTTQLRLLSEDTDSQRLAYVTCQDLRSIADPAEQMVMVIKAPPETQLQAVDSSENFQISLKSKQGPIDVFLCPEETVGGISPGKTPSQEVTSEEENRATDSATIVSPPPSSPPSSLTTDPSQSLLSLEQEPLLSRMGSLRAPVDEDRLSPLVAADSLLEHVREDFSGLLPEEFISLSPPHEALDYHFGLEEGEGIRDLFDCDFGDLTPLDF
# In short: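 HepG2 cells transiently transfected with multiplexed cis-element reporter units, dosed for 24 h. Reporter mRNA measured by RT-PCR, 6-FAM primer-extension labeling, HpaI digestion and capillary electrophoresis; bidirectional fit versus DMSO baseline.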
# [10] = ATG_E_Box_CIS: Attagene CIS-FACTORIAL HepG2 Assay for human Enhancer Box (E-box) (AID 2282936); conditions: HepG2 E-box cis-reporter transcription, actives raise or lower the signal
# In short: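 HepG2 cells transiently transfected with multiplexed cis-element reporter units sensing endogenous transcription factor activity; 24 h compound exposure. Reporter mRNA measured by RT-PCR, 6-FAM primer extension, HpaI digestion and capillary electrophoresis; bidirectional fit versus DMSO.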
# [11] = ATG_M_61_CIS: Attagene CIS-FACTORIAL HepG2 Assay for M61 Transcription Factor (Internal Marker) (AID 2282937); conditions: HepG2 Attagene CIS-FACTORIAL M61 internal marker reporter; actives raise or lower the signal
# In short: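 HepG2 cells transiently transfected with cis-element-driven multiple reporter transcription units, dosed for 24 h. Reporter mRNA measured by RT-PCR, 6-FAM primer-extension labelling, HpaI digestion and capillary electrophoresis; bidirectional fit versus DMSO baseline.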
# [12] = ATG_EGR_CIS: Attagene CIS-FACTORIAL HepG2 Assay for human Early Growth Response 1 (EGR1) (AID 2282938); conditions: HepG2 Attagene CIS-FACTORIAL EGR reporter mRNA; actives raise or lower the signal
# In short: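 HepG2 cells transiently transfected with cis-promoter-driven multiplexed reporter transcription units; reporter mRNA measured 24 h after compound dosing by RT-PCR, 6-FAM primer extension, HpaI digestion and capillary electrophoresis. Bidirectional fit versus DMSO baseline.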
# [13] = ATG_M_19_CIS: Attagene CIS-FACTORIAL HepG2 Assay for M19 Transcription Factor (Internal Marker) (AID 2282939); conditions: HepG2 Attagene CIS-FACTORIAL M19 internal marker reporter; actives raise or lower the signal
# In short: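 Background-control endpoint from a multiplexed HepG2 reporter panel. Cells carrying cis-regulated reporter constructs are treated 24 h, then reporter transcripts are amplified, fluorescently labelled and sized by capillary electrophoresis. DMSO defines baseline.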
# [14] = ATG_Ets_CIS: Attagene CIS-FACTORIAL HepG2 Assay for human Erythroblast Transformation Specific (ETS) (AID 2282941); conditions: HepG2 ETS cis-reporter transcription, actives raise or lower the signal
# In short: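 Human HepG2 hepatoma cells were transiently transfected with promoter-driven reporter constructs and treated for 24 hours. Reporter transcripts were quantified by RT-PCR with fluorescent primer extension; bidirectional curve fitting used DMSO as reference.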
# [15] = molecular target: Hepatocyte nuclear factor 3-beta (Homo sapiens) (UniProt Q9Y261); assay: ATG_FoxA2_CIS: Attagene CIS-FACTORIAL HepG2 Assay for human Forkhead box A2 (FOXA2) (AID 2282942); conditions: HepG2 cis-reporter transcription factor activity, 24 h; actives raise or lower the signal
# Sequence of Hepatocyte nuclear factor 3-beta (Homo sapiens) (Q9Y261 whole entry, looked up): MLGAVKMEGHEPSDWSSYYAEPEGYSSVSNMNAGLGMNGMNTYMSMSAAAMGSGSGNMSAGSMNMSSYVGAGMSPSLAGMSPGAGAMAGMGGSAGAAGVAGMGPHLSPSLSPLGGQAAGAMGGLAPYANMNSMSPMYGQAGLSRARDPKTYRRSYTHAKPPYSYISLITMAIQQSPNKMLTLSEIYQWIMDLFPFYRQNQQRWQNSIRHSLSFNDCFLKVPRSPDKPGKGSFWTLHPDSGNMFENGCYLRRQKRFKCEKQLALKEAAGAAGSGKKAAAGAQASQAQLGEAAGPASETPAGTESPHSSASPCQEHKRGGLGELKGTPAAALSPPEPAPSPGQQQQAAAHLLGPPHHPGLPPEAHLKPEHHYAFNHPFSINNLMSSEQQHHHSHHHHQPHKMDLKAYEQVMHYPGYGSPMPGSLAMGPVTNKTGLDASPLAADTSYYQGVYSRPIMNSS
# In short: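 HepG2 cells transiently transfected with multiple cis-regulated reporter transcription units, dosed for 24 h. Reporter mRNA measured by RT-PCR, 6-FAM labelling, HpaI digestion and capillary electrophoresis; bidirectional fitting against DMSO baseline.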
# [16] = ATG_FoxO_CIS: Attagene CIS-FACTORIAL HepG2 Assay for human Forkhead box O (FoxO) (AID 2282943); conditions: HepG2 Attagene cis-reporter, FoxO element, mRNA; actives raise or lower the signal
# In short: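 24 h chemical exposure, HepG2 with transient cis-MRTU transfection. RNA extraction, oligo(dT) RT, reporter-specific PCR, primer-extension labelling, HpaI digestion, CE fragment analysis; bidirectional fit, DMSO baseline.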
# [17] = ATG_GATA_CIS: Attagene CIS-FACTORIAL HepG2 Assay for human GATA Binding Protein (AID 2282944); conditions: HepG2 GATA cis-element reporter, Attagene multiplex mRNA; actives raise or lower the signal
# In short: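 Endogenous transcription factor activity was captured through cis-promoter-driven reporters in transfected HepG2 cells. After 24 h exposure, reporter transcripts were quantified by RT-PCR with fluorescent capillary electrophoresis, and responses fitted both directions against DMSO.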
# [18] = ATG_GLI_CIS: Attagene CIS-FACTORIAL HepG2 Assay for human Zinc Finger Protein GLI1 (AID 2282945); conditions: HepG2, Attagene cis-factorial reporter mRNA, GLI element; actives raise or lower the signal
# In short: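 HepG2 cells transiently transfected with cis-promoter multiplexed reporter units report endogenous transcription factor activity. After 24 h chemical exposure, reporter mRNA was quantified by RT-PCR, 6-FAM labelling, HpaI digestion and capillary electrophoresis, with bidirectional fitting against DMSO.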
# [19] = ATG_AP_1_CIS: Attagene CIS-FACTORIAL HepG2 Assay for human Activator Protein 1 (AP-1) (AID 2282931); conditions: HepG2 Attagene cis-factorial AP-1 reporter mRNA; actives raise or lower the signal
# In short: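 HepG2 cells transiently transfected with cis-element-driven multiplex reporter units; 24 h compound exposure. Reporter mRNA quantified by RT-PCR, FAM-labelled fragments resolved by capillary electrophoresis; bidirectional fit versus DMSO baseline.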
# [20] = ATG_ERE_CIS: Attagene CIS-FACTORIAL HepG2 Assay for Estrogen Response Element (ERE) (AID 2282940); conditions: HepG2 ERE cis-reporter, Attagene RNA transcript; actives raise or lower the signal
# In short: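 Cells used were human hepatoma HepG2, transfected with multiple reporter transcription units under cis-regulatory promoters. Reporter mRNA, read 24 h post-dosing via fluorescent RT-PCR products on capillary electrophoresis, was fitted bidirectionally relative to DMSO.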
smiles,measurement,setting,value
CCCCCOC(=O)CCC,outcome,[1],inactive
same,outcome,[2],inactive
same,outcome,[3],inactive
same,outcome,[4],inactive
same,outcome,[5],inactive
same,outcome,[6],inactive
same,outcome,[7],inactive
same,outcome,[8],inactive
same,outcome,[9],inactive
same,outcome,[10],inactive
same,outcome,[11],inactive
same,outcome,[12],inactive
same,outcome,[13],inactive
same,outcome,[14],inactive
same,outcome,[15],inactive
same,outcome,[16],inactive
same,outcome,[17],inactive
same,outcome,[18],inactive
COC(C)CCO (stereo not drawn),outcome,[1],inactive
same,outcome,[2],inactive
same,outcome,[3],inactive
same,outcome,[4],inactive
same,outcome,[5],inactive
same,outcome,[6],inactive
same,outcome,[7],inactive
same,outcome,[8],inactive
same,outcome,[10],inactive
same,outcome,[11],inactive
same,outcome,[12],inactive
same,outcome,[13],inactive
same,outcome,[14],inactive
same,outcome,[15],inactive
same,outcome,[16],inactive
same,outcome,[17],inactive
same,outcome,[18],inactive
CCCC(=O)c1cc(O)c(O)cc1O,outcome,[1],inactive
same,outcome,[2],inactive
same,outcome,[3],inactive
same,outcome,[4],inactive
same,outcome,[5],inactive
same,outcome,[19],inactive
same,outcome,[6],inactive
same,outcome,[10],inactive
same,outcome,[11],inactive
same,outcome,[12],inactive
same,outcome,[13],inactive
same,outcome,[20],inactive
same,outcome,[15],inactive
same,outcome,[16],inactive
same,outcome,[17],inactive
same,outcome,[18],inactive
O=C[C@@H](O)[C@H](O)[C@H](O)CO,outcome,[1],inactive
same,outcome,[2],inactive
same,outcome,[3],inactive
same,outcome,[4],inactive
same,outcome,[5],inactive
same,outcome,[6],inactive
same,outcome,[7],inactive
same,outcome,[8],inactive
same,outcome,[10],inactive
same,outcome,[11],inactive
same,outcome,[12],inactive
same,outcome,[13],inactive
same,outcome,[14],inactive
same,outcome,[15],inactive
same,outcome,[16],inactive
same,outcome,[17],inactive
same,outcome,[18],inactive
C=CC(C)(C)O,outcome,[1],inactive
same,outcome,[2],inactive
same,outcome,[3],inactive
same,outcome,[4],inactive
same,outcome,[5],inactive
same,outcome,[6],inactive
same,outcome,[7],inactive
same,outcome,[9],inactive
same,outcome,[10],inactive
same,outcome,[11],inactive
same,outcome,[12],inactive
same,outcome,[13],inactive
same,outcome,[20],inactive
same,outcome,[14],inactive
same,outcome,[15],inactive
same,outcome,[16],inactive
same,outcome,[17],inactive
same,outcome,[18],inactive
O=Nc1ccc(Nc2ccccc2)cc1,outcome,[1],inactive
same,AC50,[2],8.78 µM (active)
same,AC50,[3],8.52 µM (active)
same,AC50,[4],25.3 µM (active)
same,AC50,[5],33.4 µM (active)
same,outcome,[6],inactive
same,outcome,[7],inactive
same,outcome,[9],inactive
same,AC50,[10],9.04 µM (active)
same,outcome,[11],inactive
same,outcome,[13],inactive
same,outcome,[20],inactive
same,outcome,[14],inactive
same,AC50,[15],47.9 µM (active)
same,outcome,[16],inactive
same,outcome,[17],inactive
same,AC50,[18],55 µM (active)
